The nature of assay [1]: qHTS drug screen for cell cycle checkpoint inhibitors in PARPi-resistant BRCA-mutant ovarian cancer cell lines. (AID 1963452; calls by dose curve; also: potency is read from the fitted curve at half-maximal effect). Conditions: PEO1/OlaR viability, CellTiter-Glo luminescence, 96 h; for Z-AUC: stronger effect = lower value. The essentials: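 PEO1, PEO4 and PEO1/OlaR ovarian cancer cells, 600 per well, exposed 96 h at 37C to a dilution series. Viability read by CellTiter-Glo luminescence, normalized to DMSO and empty wells; activity summarized as Z-AUC.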

A short description of assay [2]: qHTS profiling for inhibitors of Plasmodium falciparum proliferation (AID 504749). Also: nearly all actives have a fitted effect of over 60% in size. Also: potency is read from the fitted curve at half-maximal effect.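 As to activity, negative = inhibition: 0% = DMSO vehicle and full inhibition = artemisinin control.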 Conditions: P. falciparum in erythrocytes, SYBR Green DNA, 72 h. The essentials: (§1)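 Three-day growth assay of blood-stage parasites in erythrocytes (0.3% parasitemia, 2.5% hematocrit) at 37 C, 5% CO2, quantified by SYBR Green DNA staining after overnight detergent lysis.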
(In qHTS, concentration-response curves come from the screen itself.)

Assay [3] concerns 3D7. The description is as above. Conditions: P. falciparum in erythrocytes, SYBR Green DNA, 72 h; series mostly up to 28.7 µM. The essentials: as §1
Assay [4] concerns 7G8. The description is as above. Particulars: P. falciparum in erythrocytes, SYBR Green DNA, 72 h; series mostly up to 28.7 µM. The procedure, abridged: as §1
Assay [5] relates to AA1029. The assay is described as above. Particulars: P. falciparum in erythrocytes, SYBR Green DNA, 72 h; series mostly up to 28.7 µM. The essentials: as §1
For assay [6], the system named is AS120. Described as above. Particulars: P. falciparum in erythrocytes, SYBR Green DNA, 72 h; series mostly up to 28.7 µM. The essentials: as §1
The subject of assay [7] is ATS189. Described as above. Particulars: P. falciparum in erythrocytes, SYBR Green DNA, 72 h; series mostly up to 28.7 µM. The essentials:
as §1

Assay [8] addresses Nuclear receptor subfamily 1 group I member 2 (Homo sapiens) (UniProt O75469). Put plainly: Dual reporter qHTS for antagonist of Pregnane X Receptor (hPXR) against the NCATS DSHEA and TCM libraries: Luminescence Readout (AID 1920060).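 Also: HepG2 cells carrying hPXR luciferase reporter stimulated with rifampicin at 2 µM; 0% is about no effect.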 Conditions: hPXR dual reporter cells, luciferase luminescence, antagonist mode; series mostly up to 40 µM. The procedure, abridged: (§2)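 Antagonist mode: rifampicin 2 uM final co-added with compounds to hPXR-LucHepG2 cells for 24 h at 37C. Viability by CellTiter-Fluor, Ex/Em 405/540 nm, 1 h; reporter by ONE-Glo luminescence.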

Assay [9] can be described thus: Dual reporter qHTS for antagonist of Pregnane X Receptor (hPXR) against the NCATS DSHEA and TCM libraries: Fluorescence Readout (AID 1920061). Also: 0% is about no effect. Particulars: PXR dual reporter cells, antagonist mode; series mostly up to 40 µM. The essentials:
as §2

For assay [10], the system named is ATS95. Put plainly: qHTS profiling for inhibitors of Plasmodium falciparum proliferation (AID 504749). Also: nearly all actives have a fitted effect of over 60% in size. Also: potency is read from the fitted curve at half-maximal effect.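 As to activity, negative = inhibition: 0% = DMSO vehicle and full inhibition = artemisinin control.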 Particulars: P. falciparum in erythrocytes, SYBR Green DNA, 72 h; series mostly up to 28.7 µM. The essentials:
as §1

The mark [11] stands for this setting: measured here: PEO1 parental Z-AUC.
Where [12] appears, read: at 28.7 µM (top of the series), parasite line A.
Setting [13] is: at 28.7 µM (top of the series), parasite line B.
[14] abbreviates: at 12.8 µM (top of the series), parasite line A.
Setting [15] is: at 12.8 µM (top of the series), parasite line B.

The structures appear in SMILES notation. Records with an inconclusive call do not appear. Calls of active or inactive are those of the source. Unless noted, calls follow the shape of the dose curve; as a rule, active = well fitted curve in the direction sought with a large enough effect; inconclusive = small, poorly fitted or top-dose-only effect, or another doubt; inactive = no such curve, though single readings can be large; an effect the other way counts as inactive or inconclusive.

Nuclear receptor subfamily 1 group I member 2 (Homo sapiens), sequence (O75469 whole entry, looked up): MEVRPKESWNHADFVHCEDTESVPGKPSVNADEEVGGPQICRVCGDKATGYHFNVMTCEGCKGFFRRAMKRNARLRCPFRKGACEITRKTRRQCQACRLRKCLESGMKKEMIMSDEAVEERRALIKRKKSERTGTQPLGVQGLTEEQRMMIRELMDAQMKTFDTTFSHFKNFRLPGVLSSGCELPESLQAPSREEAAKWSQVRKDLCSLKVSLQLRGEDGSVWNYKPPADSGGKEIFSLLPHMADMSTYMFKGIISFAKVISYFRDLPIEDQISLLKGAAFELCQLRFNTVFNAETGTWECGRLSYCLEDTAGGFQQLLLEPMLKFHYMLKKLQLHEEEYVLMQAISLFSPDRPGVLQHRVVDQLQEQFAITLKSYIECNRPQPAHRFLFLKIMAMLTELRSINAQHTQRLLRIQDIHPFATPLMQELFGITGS

Consider `CC(=O)OCC(=O)[C@@]12N=C(C)O[C@@H]1C[C@H]1[C@@H]3CCC4=CC(=O)C=C[C@]4(C)[C@H]3[C@@H](O)C[C@@]12C`, for which the Z-AUC is 0.653 (inactive) in assay [1], 1.08 in assay [1] (setting [11]) and 0.153 in assay [1] (measured here: PEO4 Z-AUC).

`CC(C)(Oc1ccc(Cl)cc1)C(=O)O`: the results for the activity, negative = inhibition in assay [2] (setting [12]) and in assay [2] (setting [13]) were 5.47% (inactive) and 14.8% (inactive), respectively. Also, the Potency entry in [3], in [4], in [5], in assay [6] and in assay [7] was “inactive” throughout.

Regarding `COc1cccc2c1C(=O)c1c(O)c3c(c(O)c1C2=O)C[C@@](O)(C(=O)CO)C[C@@H]3O[C@H]1C[C@H](N)[C@H](O)[C@H](C)O1`, the Z-AUC in assay [1] was -0.906 (inactive); in assay [1] (setting [11]) it was -0.971; in assay [1] (measured here: PEO4 Z-AUC), -0.369.

As to `O=c1ccc2ccccc2o1`, the outcome in [8] and in assay [9] was inactive. Further, the activity, negative = inhibition was 10.1% (inactive) in assay [2] (setting [12]) and 1.35% (inactive) in assay [2] (setting [13]). In addition, the Potency result in [3], in assay [4], in assay [5], in assay [6], in assay [7] and in assay [10] was “inactive” each time.

Regarding `COc1cc2c(cc1O)CC[C@@H]1[C@@H]2CC[C@]2(C)[C@@H](O)CC[C@@H]12`, the Z-AUC in assay [1] was 0.212 (inactive); in assay [1] (setting [11]), -0.545; in assay [1] (measured here: PEO4 Z-AUC), -0.454.

As for `COc1cccc2c1C(=O)c1c(O)c3c(c(O)c1C2=O)C[C@@](O)(C(C)=O)C[C@@H]3O[C@H]1C[C@H](N)[C@H](O)[C@H](C)O1`, the Potency in assay [1] is 0.174 µM (active); in assay [2] (parasite line A), 3.55 µM (active); in assay [2] (parasite line B), 7.08 µM (active); in assay [3], 2 µM (active); in assay [4], 1.26 µM (active); in [5], 4.47 µM (active). Moreover, the values for the Potency in assay [6], in [7] and in [10] were 3.98 µM (active), 8.91 µM (active) and 4.47 µM (active), respectively. Besides, the Z-AUC in [1] (setting [11]) was -2.1; in assay [1] (measured here: PEO4 Z-AUC), -2.06.

For the compound `N[C@H](CO)C(=O)O`, the activity, negative = inhibition in assay [2] (setting [12]) is -0.225% (inactive); in assay [2] (setting [13]) it was -23.4% (inactive). Besides, the Potency entry in assay [3], in assay [4], in assay [5], in assay [6], in assay [7] and in [10] was “inactive” throughout.

For the compound `Nc1ccn([C@@H]2O[C@H](CO)[C@@H](O)C2(F)F)c(=O)n1`, in [1], the Potency was 0.0078 µM (active). For the same compound, the Z-AUC was -3.27 in [1] (setting [11]) and -1.86 in assay [1] (measured here: PEO4 Z-AUC).

Consider `C[C@]12C=CC(=O)C=C1CC[C@@H]1[C@@H]2[C@@H](O)C[C@@]2(C)[C@H]1CC[C@]2(O)C(=O)CO`, for which the Z-AUC in assay [1] is -0.821 (inactive); in assay [1] (setting [11]) it was 0.0884; in [1] (measured here: PEO4 Z-AUC), -0.444.

As for `CC[C@H](C)C(=O)O[C@H]1CCC=C2C=C[C@H](C)[C@H](CC[C@@H]3C[C@@H](O)CC(=O)O3)[C@H]21`, the values for the Z-AUC in [1], in assay [1] (setting [11]) and in assay [1] (measured here: PEO4 Z-AUC) were 1.25 (inactive), 1.13 and 1.15, respectively.

For the compound `C/C=C/c1ccc(OC)cc1`, the compound was classed as inactive in assay [8] and in assay [9].

As for `COc1c(C)c2c(c(O)c1C/C=C(\C)CCC(=O)O)C(=O)OC2`, the Z-AUC was -0.522 (inactive) in assay [1], -0.0213 in [1] (setting [11]) and -0.309 in [1] (measured here: PEO4 Z-AUC). For the same compound, the Potency was 3.16 µM (active) in assay [2] (parasite line A); 3.55 µM (active) in assay [2] (parasite line B); 3.55 µM (active) in assay [3]; 2.51 µM (active) in [4]; 2.51 µM (active) in [5]; 3.16 µM (active) in assay [6]. Besides, the Potency is 2.51 µM (active) in assay [7] and 3.16 µM (active) in assay [10].

As for `CC(=O)O[C@]1(C(C)=O)CC[C@H]2[C@@H]3C[C@H](C)C4=CC(=O)CC[C@]4(C)[C@H]3CC[C@@]21C`, the Z-AUC in assay [1] is -1.26 (inactive); in assay [1] (setting [11]), -0.257; in assay [1] (measured here: PEO4 Z-AUC) it was 0.0735.

As to `Nc1ccc(C(=O)O)cc1`, in assay [9], the outcome was inactive. Moreover, the activity, negative = inhibition in assay [2] (setting [12]) is -7.02% (inactive); in assay [2] (setting [13]), 4.76% (inactive). The Potency result in assay [3], in [4], in assay [5], in [6], in assay [7] and in [10] was “inactive” in each case.

On to `CC(=O)OCC(=O)[C@@]1(O)CC[C@H]2[C@@H]3CCC4=CC(=O)C=C[C@]4(C)[C@H]3[C@@H](O)C[C@@]21C`, for which the figures for the Z-AUC in assay [1], in assay [1] (setting [11]) and in assay [1] (measured here: PEO4 Z-AUC) were -0.27 (inactive), 1.1 and 0.219, respectively.

Consider `C[C@]12CC[C@@H]3c4ccc(O)cc4CC[C@H]3[C@@H]1C[C@@H](O)[C@@H]2O`, for which the Z-AUC was -0.032 (inactive) in [1], 0.00281 in assay [1] (setting [11]) and 0.225 in assay [1] (measured here: PEO4 Z-AUC).

As for `CCn1cc(C(=O)O)c(=O)c2cnc(N3CCCC3)nc21`, the activity, negative = inhibition was -13.8% (inactive) in assay [2] (setting [14]) and 2.72% (inactive) in assay [2] (setting [15]). In addition, the Potency result in [3], in assay [4], in assay [5], in assay [6], in assay [7] and in assay [10] was “inactive” throughout.

Turning to `Cc1cc2c(cc1CC(=O)c1sccc1S(=O)(=O)Nc1onc(C)c1Cl)OCO2`, the Z-AUC in assay [1] is 0.64 (inactive); in assay [1] (setting [11]), 0.98; in assay [1] (measured here: PEO4 Z-AUC), 0.661.

For `COc1cc(NS(C)(=O)=O)ccc1Nc1c2ccccc2nc2ccccc12`, the Z-AUC in assay [1] is -0.779 (inactive); in assay [1] (setting [11]), -1.77; in assay [1] (measured here: PEO4 Z-AUC) it was -0.818. The Potency is 2 µM (active) in assay [2] (parasite line A); 3.16 µM (active) in [2] (parasite line B); 2 µM (active) in assay [3]; 1.26 µM (active) in assay [4]; 3.55 µM (active) in assay [5]; 2.24 µM (active) in assay [6]. For the same compound, the Potency in [7] is 3.98 µM (active); in assay [10], 3.55 µM (active).

Consider `C[C@]12CCC(=O)C=C1[C@@H]1C[C@@H]1[C@H]1[C@@H]3[C@@H]4C[C@@H]4[C@@]4(CCC(=O)O4)[C@@]3(C)CC[C@@H]12`, for which the Z-AUC was 1.29 (inactive) in assay [1], 0.636 in [1] (setting [11]) and 1.11 in assay [1] (measured here: PEO4 Z-AUC).

In the case of `COc1cc(-c2ccc(=O)[nH]n2)ccc1OC(F)F`, the Potency in assay [2] (parasite line A) is 11.2 µM (active); in assay [2] (parasite line B) it was 0.891 µM (active); in assay [5], 0.178 µM (active); in assay [6] it was 0.891 µM (active); in assay [10], 0.251 µM (active). Moreover, the Potency result in assay [3], in assay [4] and in assay [7] was “inactive” each time.

`CC1(C)O[C@@H]2C[C@H]3[C@@H]4C[C@H](F)C5=CC(=O)C=C[C@]5(C)[C@H]4[C@@H](O)C[C@]3(C)[C@]2(C(=O)CO)O1`: the Z-AUC in [1] is 0.212 (inactive); in [1] (setting [11]), 1.77; in assay [1] (measured here: PEO4 Z-AUC) it was 0.487.

Take `CC(=O)N(O)CCCCCNC(=O)CCC(=O)N(O)CCCCCNC(=O)CCC(=O)N(O)CCCCCN`: the figures for the Z-AUC in assay [1], in assay [1] (setting [11]) and in assay [1] (measured here: PEO4 Z-AUC) were -0.069 (inactive), -0.402 and -0.683, respectively. For the same compound, the activity, negative = inhibition in [2] (setting [14]) is 5.32% (inactive); in [2] (setting [15]) it was 1.3% (inactive). Besides, the Potency entry in [3], in [4], in [5], in assay [6], in assay [7] and in assay [10] was “inactive” each time.

`CC/C(=C(/CC)c1ccc(O)cc1)c1ccc(O)cc1`: the Z-AUC in assay [1] is -0.318 (inactive); in assay [1] (setting [11]) it was -0.188; in assay [1] (measured here: PEO4 Z-AUC) it was 0.271. The activity, negative = inhibition in [2] (setting [13]) is -19.4% (inactive). The Potency entry in [3], in assay [5], in assay [6] and in assay [10] was “inactive” in each case.

For the compound `CC(C)n1nc(-c2cc3cc(O)ccc3[nH]2)c2c(N)ncnc21`, the Z-AUC in assay [1] was -1.59 (inactive); in assay [1] (setting [11]) it was -1.29; in [1] (measured here: PEO4 Z-AUC), -1.52.

`Clc1ccc2c(c1)CCc1cccnc1C2=C1CCNCC1`: the activity, negative = inhibition in assay [2] (setting [12]) is -8.94% (inactive); in assay [2] (setting [13]) it was -21.2% (inactive).

With `O=C(O)CNC(=O)c1ccccc1`, the results for the activity, negative = inhibition in [2] (setting [12]) and in assay [2] (setting [13]) were -0.717% (inactive) and 10.3% (inactive), respectively. Also, the Potency entry in assay [3], in assay [4], in [5], in assay [6], in assay [7] and in assay [10] was “inactive” in each case.
